In PubChem BioAssay AID463116 (University of Pittsburgh Molecular Library Screening Center, 2010):
In all, about 1,000 compounds went through this assay and about 710 (71%) were called active. Inconclusive results (about 7%) are left out.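 The calls were made as follows: active = inhibition of receptor movement into the nucleus at or above a set limit in both runs, with normal cell brightness and cell count; inconclusive = limit reached in only one run, brightness and count normal; inactive = the rest.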 The set was probably picked from earlier hits. A selection follows.

assay: blockers of dexamethasone-driven GR-EGFP nuclear import – imaging, high-content imaging, GR-EGFP cells, confirmation (AID 463116); settings: 3617.4 GR-EGFP nuclear translocation imaging, dexamethasone-induced, at 20 µM; inhibition: stronger effect = higher value; z-score: measured here: cell count per field;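 as to inhibition: dexamethasone at 1 µM final in well for 30 min; nuclear minus cytoplasmic GR-EGFP mean intensity difference in channel 2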

SMILES	inhibition	z-score
COc1cccc(N2C(=O)NC(=O)/C(=C\c3ccc([N+](=O)[O-])s3)C2=O)c1	81.3% (active)	0.0253
O=C1NC(=O)N(c2ccccc2)C(=O)/C1=C/c1ccc([N+](=O)[O-])s1	81.8% (active)	0.0604
